Measurements taken from PubChem BioAssay AID651813 (National Center for Advancing Translational Sciences (NCATS), 2012).
The whole screen tested about 2,100 compounds, of which about 1,100 (52%) were called active. Inconclusive results (about 27%) are left out. The call rests on the fitted dose curve; in most records, active means well fitted inhibition curve with a large enough effect; inconclusive means small, poorly fitted or top-dose-only effect; inactive means no such curve, though single readings can be large or run the other way. So high a share suggests a set chosen from earlier hits. This is one part of the list.

Biological target: DNA dC->dU-editing enzyme APOBEC-3G (Homo sapiens) (UniProt Q9HC16)
Sequence (Q9HC16 whole entry, looked up): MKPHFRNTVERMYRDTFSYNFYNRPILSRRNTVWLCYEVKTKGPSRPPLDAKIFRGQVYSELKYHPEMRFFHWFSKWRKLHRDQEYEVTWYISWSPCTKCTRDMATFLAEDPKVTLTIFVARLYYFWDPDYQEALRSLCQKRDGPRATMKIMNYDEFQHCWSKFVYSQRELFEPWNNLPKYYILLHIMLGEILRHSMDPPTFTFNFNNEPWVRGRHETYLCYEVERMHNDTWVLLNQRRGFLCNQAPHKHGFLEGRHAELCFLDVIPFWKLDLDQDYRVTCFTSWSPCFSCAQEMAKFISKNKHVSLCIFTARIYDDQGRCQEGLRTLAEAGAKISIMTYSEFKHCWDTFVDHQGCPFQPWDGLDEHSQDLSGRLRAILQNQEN
Test: qHTS for inhibitors of Vif-A3G interactions: Cherry picks counterscreen;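 further: hits raise yellow fluorescence by blocking Vif-driven A3G-eYFP degradation; nearly all actives have a fitted effect of over 70% in size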;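 on max response: max response given as percent of control signal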
Conditions: HeLa A3G-eYFP + Vif (tagged APOBEC3G with the HIV-1 protein that degrades it), eYFP fluorescence, 24 h
Outline: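 Readout is eYFP fluorescence (488 nm excitation, 500-530 nm emission) measured on Acumen Explorer after 24 h compound exposure, several concentrations, at 37 deg C. Cells: HeLa stably co-expressing Vif and C-terminally eYFP-tagged A3G; MG132 positive control.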
Potency means the concentration at half of the fitted maximal effect.

Row | SMILES | Potency | max response
1 | CCC(=O)NC(c1ccc(OC)cc1)c1c(O)ccc2ccccc12 (configuration not stated) | 9.94 µM (active) | 
2 | O=C(NC1C/C(=N/O)c2cc3c(cc21)OCO3)C(F)(F)F (configuration not stated) |  | -1.11% (inactive)
3 | C/C(=N\NC(=O)c1cc(C)nc2ccccc12)c1ccncc1 |  | -20.6% (inactive)
4 | Cc1ccc2nc(/C(C#N)=C\c3ccc([N+](=O)[O-])o3)[nH]c2c1 | 18.4 µM (active) | 
5 | Cc1cccc(N2CCN(Cc3cn(C)nc3-c3ccccc3F)CC2)n1 | 5.59 µM (active) | 
6 | COc1ccccc1NC(=O)Cc1ccc(-c2ccccc2)cc1 |  | -14.2% (inactive)
7 | Nc1cccc(CCc2nc3cc4ccccc4cc3[nH]2)c1 | 4.98 µM (active) | 
8 | N#C/C(=C/c1ccc(N2CCCCCC2)o1)c1ccc(Cl)cc1 | 2.91 µM (active) | 
9 | O=S(=O)(Nc1nc2ccccc2nc1Nc1cccc(S(=O)(=O)N2CCCCC2)c1)c1ccccc1 | 20.6 µM (active) | 
10 | C[n+]1ccc(/C=C/c2c[nH]c3ccccc23)cc1 | 8.2 µM (active) | 
11 | CC(/C=N/NC(=O)c1cc(-c2ccccc2)nc2ccccc12)=C\c1ccco1 | 2.23 µM (active) | 
12 | CC(NC(=S)Nc1cccc(C(F)(F)F)c1)C(C)(C)C (configuration not stated) |  | 21.6% (inactive)
13 | Cc1ccc(NC(=O)c2ccc([N+](=O)[O-])s2)cc1S(=O)(=O)N1CCOCC1 |  | -5.77% (inactive)
14 | Cc1ccc(/C=N/NC(=O)c2cc(-c3ccccc3)nc3ccccc23)o1 | 19.8 µM (active) | 
15 | CCn1c(SCC(=O)c2c[nH]c3ccccc23)nnc1-c1cccs1 | 18.4 µM (active) | 
16 | COc1ccc2c(c1)c1nc3ccccc3nc1n2Cc1ccc(OC)c(OC)c1 | 25.9 µM (active) | 
17 | Nc1c(C(=O)C2CC2)sc2nc(-c3cccs3)cc(C(F)(F)F)c12 | 0.461 µM (active) | 
18 | CC(=O)Nc1cccc(-c2ccnc3c2CC(C)(C(=O)NCc2ccccc2)O3)c1 (configuration not stated) | 1.4 µM (active) | 
19 | COc1cccc(C2=CC(c3cccs3)n3nnnc3N2)c1 (configuration not stated) | 2.8 µM (active) | 
20 | C/C(=N\Nc1nccnc1Cl)c1ccc(Cl)c(Cl)c1 |  | -0.872% (inactive)
21 | CCn1c(O)c(/C=N/N=C/c2ccc(OC)cc2)c2cc(C3=NNC(=O)CC3)ccc21 | 13 µM (active) | 
22 | COc1ccccc1N1CCN(C(=O)c2ccc3ncsc3c2)CC1 | 17.7 µM (active) | 
23 | CC(=O)Nc1cccc(-c2ccnc3c2CC(C(=O)Nc2ccc4c(c2)OCO4)O3)c1 (configuration not stated) | 1.25 µM (active) | 
24 | CC(C)(C)NC(=S)N/N=C\c1ccc(-c2ccc([N+](=O)[O-])cc2)o1 | 10.3 µM (active) | 
25 | CN1C(=S)N(c2cccnc2)C(=O)/C1=C\c1ccc(N(C)C)cc1 | 11.2 µM (active) | 
26 | O=C(CSc1n[nH]c(-c2ccccn2)n1)Nc1ccc(Cl)cc1 |  | 17.5% (inactive)
27 | O=C(N/N=C/c1ccc2c(c1)OCO2)c1cccc2ccccc12 | 9.94 µM (active) | 
